Rows were chosen to be rich in hits. Some 27% of all compounds tested hit in one or more screens of this group.
CYP2C9 inh: blockers of cytochrome P450 2C9 activity – biochemical, luminescence, ADME assay, primary screen. P11712. CYP2C9 Supersomes, luciferin-H conversion. inhibition, % at 5 µM. hit rate 20% among 96,000;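 active means blocking of liver enzyme CYP2C9 beyond about 50% at 5 µM, limit read from the data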
Target sequence (P11712 whole entry, looked up): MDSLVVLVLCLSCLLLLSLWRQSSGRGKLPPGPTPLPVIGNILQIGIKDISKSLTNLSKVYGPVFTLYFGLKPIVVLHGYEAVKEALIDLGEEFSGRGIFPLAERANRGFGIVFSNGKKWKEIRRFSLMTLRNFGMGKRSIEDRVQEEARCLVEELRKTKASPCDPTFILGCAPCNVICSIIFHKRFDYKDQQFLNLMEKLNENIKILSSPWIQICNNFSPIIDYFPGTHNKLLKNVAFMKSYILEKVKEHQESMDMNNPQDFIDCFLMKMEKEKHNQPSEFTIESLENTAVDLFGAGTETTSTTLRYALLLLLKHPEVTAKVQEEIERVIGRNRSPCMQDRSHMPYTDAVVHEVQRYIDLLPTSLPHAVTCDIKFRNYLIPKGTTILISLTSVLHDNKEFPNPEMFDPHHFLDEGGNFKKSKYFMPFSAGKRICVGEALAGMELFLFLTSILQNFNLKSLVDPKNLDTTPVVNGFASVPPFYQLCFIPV
EphB4 ephrin blk: EphB4-ephrin-B2 interaction antagonists, primary screen, biochemical, TNYL-RAW peptide probe, fluorescence polarization; EphB4 LBD / TNYL-RAW-Alexa532 peptide; inhibition, % at 7 µM; hit rate 0.15% among 97,000; AID 720, 2007;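 active means inhibition above the screen-wide mean inhibition plus 3 SD, cut at about 15% in these data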;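 further: 0% = DMSO wells and 100% = excess unlabeled TNYL-RAW peptide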
CYP2C19 inh: blockers of cytochrome P450 2C19 activity – biochemical, luminescence, ADME assay, primary screen; P33261; CYP2C19 Supersomes, luciferin-H EGE luminescence, 30 min; inhibition, % at 5 µM; hit rate 21% among 96,000;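 active means CYP2C19 inhibition above a set limit at 5 µM in the primary screen, cut at about 50% in these data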;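 further: plate controls were negative control wells for no effect and 2.5 mM tranylcypromine positive control for full effect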
CYP2C9 act: human CYP2C9 activators, primary screen, biochemical, luminescence. Cytochrome P450 2C9 (Homo sapiens), P11712. recombinant CYP2C9, luciferin-H conversion; active compounds read high; factor 1 = untreated enzyme, 0 = blocked. activation factor at 5 µM. hit rate 1.4% among 96,000;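 active means activation factor of 2 or more for CYP2C9 at a 5 µM dose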;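 further: 0 = sulfaphenazole-blocked wells and 1 = vehicle-only wells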
CYP2C19 activ: human CYP2C19 activators, primary screen, biochemical, luminescence; Cytochrome P450 2C19 (Homo sapiens), P33261; recombinant CYP2C19, luciferin-H EGE luminescence; active compounds read high; 0 = fully inhibited enzyme, 1 = untreated enzyme; activation factor at 5 µM; 96,000 tested, under 10 active; AID 1025, 2008;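 active means activation factor of at least 2 at 5 µM in the primary screen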;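 further: 0 = wells with 2.5 mM tranylcypromine and 1 = vehicle-only wells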
* hit, by the source's call; . = not tested or not shown; [ ] = dose if it differs, or a comment.

SMILES | CYP2C9 inh | EphB4 ephrin blk | CYP2C19 inh | CYP2C9 act | CYP2C19 activ
CCOc1cc(CNC2CCCC2)cc(Cl)c1OCc1ccccc1 | 16.7 | -7.7 | 76.1* | 0.8 | 0.2
CCOc1ccc(S(=O)(=O)N(CC(=O)O)c2ccc(C)cc2)cc1 | 45.9 | 0.3 | 20.7 | 0.5 | 0.8
Cc1ccc(-c2cc(C(=O)NCc3ccccn3)c3ccccc3n2)cc1C | 58.7* | 7.5 | 33.3 | 0.4 | 0.7
Cc1nc2ccccc2n1CCC(=O)Nc1cccc(F)c1 | 17.8 | 6.8 | 21.1 | 0.8 | 0.8
COC(=O)CC1COc2ccccc2N1C(=O)c1ccc(Cl)cc1 (stereo not given) | 40.3 | -5.7 | 41.4 | 0.6 | 0.6
COc1cc(N2C(=O)c3ccccc3C2=O)c(Cl)cc1C(=O)OCC(=O)NCc1ccco1 | 49.3 | -0.3 | 14.0 | 0.5 | 0.9
CN1C(=O)c2c(sc3c2CCCC3)NC1c1ccccc1O (stereo not given) | 87.2* | . | 73.7* | 0.1 | 0.3
COc1cccc(-c2nnc(SCC(=O)NCc3ccc4c(c3)OCO4)n2Cc2ccco2)c1 | 71.7* | 5.2 | 32.2 | 0.3 | 0.7
Oc1ccccc1N=Nc1nc(-c2ccccc2)c(-c2ccccc2)[nH]1 | 54.4* | 8.8 | 24.3 | 0.5 | 0.8
Cc1ccc(-c2nnc(CSc3nc4cc5c(cc4cc3C)OCO5)o2)cc1 | 64.8* | 3.0 | 32.0 | 0.4 | 0.7
CC1CCN(C(=O)CSc2nc3ccccc3[nH]2)CC1 | 24.7 | . | 73.6* | 0.8 | 0.3
O=C1/C(=C/c2ccccc2)NC(=S)N1C(c1ccccc1)c1ccccc1 | 59.6* | -1.3 | 14.9 | 0.4 | 0.9
Cc1cc(C(=O)N(C)C)sc1-c1ccccc1 | . | 4.3 | . | . | .
COC(=O)c1cc2nc(-c3ccccc3)cc(C)n2n1 | -1.2 | 2.2 | -4.4 | 1 | 1
Cc1nc2nc(SCC(=O)NCc3ccco3)nn2c(C)c1Cc1c(F)cccc1Cl | 88.5* | -1.9 | 43.0 | 0.1 | 0.6
COc1ccc(N(CC(=O)N2CCc3ccccc32)S(=O)(=O)c2c(C)nn(C)c2C)cc1 | 59.7* | 3.2 | 25.6 | 0.4 | 0.7
COc1ccc(OC)c(S(=O)(=O)NC(C)(C)C)c1 | 19.6 | 0.7 | 51.5* | 0.8 | 0.5
Clc1cccc(CSc2nnc([C@@H]3CCCN3)o2)c1 | -73.2 | . | 94.1* | 1.7 | 0.1
Cc1sc2ncnc(Nc3ccccc3)c2c1C | -1.0 | -4.5 | 50.5* | 1 | 0.5
Cc1ccc(CCC2C3=C(CCCC3=O)OC3=C2C(=O)CCC3)cc1 | 75.1* | -7.6 | 95.3* | 0.2 | 0
COc1cccc(NC(=O)CN(c2cccc(F)c2)S(C)(=O)=O)c1 | 29.9 | 3.1 | 26.3 | 0.7 | 0.7
Cn1c(SCC(=O)Nc2nccs2)nnc1-c1ccncc1 | 31.6 | -7.0 | 40.5 | 0.7 | 0.6
O=C(NCc1cccs1)C1CCN(S(=O)(=O)c2cccs2)CC1 | . | 10.5 | . | . | .
COCCn1c(SCC(=O)Nc2ncc(C)s2)nc2sc3c(c2c1=O)CCC3 | 51.9* | 4.8 | 18.3 | 0.5 | 0.8
COc1ccccc1CNC(=O)c1ccoc1C | 13.2 | 3.5 | 45.9 | 0.9 | 0.5
SMILES | CYP2C9 inh | EphB4 ephrin blk | CYP2C19 inh | CYP2C9 act | CYP2C19 activ
CCOC(=O)/C(C#N)=C/c1ccc(OC)c(OC)c1 | 29.0 | -4.4 | 1.3 | 0.7 | 1
CCOC(=O)c1ccc(NC(=O)c2ccc(NC(=O)c3ccccc3)cc2)cc1 | 41.5 | -4.4 | 11.8 | 0.6 | 0.9
O=C(CSc1nc(-c2ccccc2)cc(=O)[nH]1)NCc1ccc2c(c1)OCO2 | 96.1* | 1.1 | -4.7 | 0 | 1
CCCc1cc(SCC(=O)Nc2c(C)n(C)n(-c3ccccc3)c2=O)n2c(nc3ccccc32)c1C#N | 10.4 | 0.7 | -16.5 | 0.9 | 1.2
CCc1ccc(C(=O)Nc2nnn(CC)n2)cc1 | 50.0* | 7.7 | 46.1 | 0.5 | 0.5
CCOc1cc(/C=N/NC(=O)COc2ccccc2C)ccc1OC(=O)c1cccs1 | 44.8 | 7.8 | 38.0 | 0.6 | 0.6
COCCNC(=O)c1ccc(NC(C)=O)cc1 | 11.0 | 4.1 | -9.6 | 0.9 | 1.1
Cc1ccc(/C=N/NC(=S)NC(C)C)o1 | -10.9 | 7.7 | 50.9* | 1.1 | 0.5
Cc1oc2ccccc2c1-c1cn2c(n1)SCC2 | -15.6 | 5.0 | -12.0 | 1.2 | 1.1
CSc1nc(-c2ccco2)nn1C(=O)Cc1ccccc1 | 8.5 | 2.0 | 0.8 | 0.9 | 1
C=CCSc1nc(C)cc(/C=C\c2ccccc2)c1C#N | -116.7 | -7.8 | 7.1 | 2.2* | 0.9
N#Cc1nc(COc2ccc(Br)cc2)oc1NCCCn1ccnc1 | 99.5* | 3.7 | 99.9* | 0 | 0
Cn1c(=O)c2c(n(C)c1=O)=NC1(CCCCC1)N=2 | 13.3 | 3.0 | 11.8 | 0.9 | 0.9
CCOc1ccccc1C(=O)Nc1nnc(COC)s1 | . | 5.1 | . | . | .
Cc1c2cc(O)c(=O)cc-2oc2cc(O)c(O)cc12 | 81.6* | 48.5*[fluorescence artefact?] | 25.2 | 0.2 | 0.7
CC(=O)c1c(C)cc(C)c(CSc2nnc(-c3ccco3)o2)c1C | 51.2* | 2.0 | 45.2 | 0.5 | 0.5
COC(=O)c1sc(OC)cc1OCc1ccc(C)cc1 | -9.6 | 3.0 | 52.6* | 1.1 | 0.5
CCCc1cc(=O)n2[nH]c(-c3ccc(C)cc3)cc2n1 | 44.5 | . | 23.8 | 0.6 | 0.8
Cn1c(NC(=O)c2ccco2)c(-c2ccccc2)c(=O)c2ccccc21 | 36.8 | 9.6 | 3.6 | 0.6 | 1
CCC(=O)Nc1ccc(C(=O)OCC(=O)c2ccc(C)c([N+](=O)[O-])c2)cc1 | -20.4 | 8.6 | -7.3 | 1.2 | 1.1
CCCNS(=O)(=O)c1cccn1-c1ncc(C(F)(F)F)cc1Cl | 66.1* | -0.6 | 50.9* | 0.3 | 0.5
CCN(N=Nc1cccc([N+](=O)[O-])c1)c1cccc([N+](=O)[O-])c1 | 57.7* | 2.6 | 30.6 | 0.4 | 0.7
CC1CCC(=C(C#N)c2nc(-c3cc4ccccc4oc3=O)cs2)CC1 (stereo not given) | 88.0* | 0.6 | 36.9 | 0.1 | 0.6
CCC(C)(C)NC(=O)C(c1ccccc1F)N(Cc1ccco1)C(=O)Cn1nnc2ccccc21 (stereo not given) | 8.8 | 1.1 | 18.1 | 0.9 | 0.8

Screening results: PubChem, several laboratories
